From a collection of fitness landscapes (doi:10.1016/j.celrep.2020.107928) come the findings set out here.

B1: Caulobacter ParB omega fusion; a variant is named by its letters at X, in order, B8GW30 (parent)
chain: MESVVVGEPGMSEGRRGLGRGLSALLGEVDAAPAQAPGEQLGGSREAPIEILQRNPDQPRRTFREEDLEDLSNSIREKGVLQPILVRPSPDTAGEYQIVAGERAWRAAQRAGLKTVPIMVRELDDLAVLEIGIIENVQRADLNVLEEALSYKVLMEKFERTQENIAQTIGKSXSHVANXMRLLXLPDEVQSYLVSGELTAXHARAIAAAADPVALAKQIIEGGLSVRETEALARKAPNLSAGKSKGGRPPRVKDTDTQALESDLSSVLGLDVSIDHRGSTGTLTITYATLEQLDDLCNRLTRGI

Whole data set: some 81,000 sequences, median “one-hybrid fitness for binding parS DNA” near -0.17, cut for the highest 2% near 0.51. The list comes from a sample in which the highest values are over-represented; it also holds similar and randomly drawn sequences.

In this experiment the parent is B1. Briefly: one-hybrid fitness for binding parS DNA (scaled: cognate 1, non-cognate 0); higher = stronger binding. Conditions: with parS DNA site. The gist of the method: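 In E. coli USO, a HIS3 reporter with its site placed 19 bp from the promoter was used to select Caulobacter ParB variants randomised at four specificity codons. Growth lasted 48 hours at 37°C on histidine-free M9 containing 0.1 mM IPTG and 5 mM 3-AT. Fitness was taken as the log change in variant-to-wild-type read ratio from Illumina sequencing of pre- and post-selection plasmids, rescaled between the non-cognate and cognate sites.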
Take RSEN: the “one-hybrid fitness for binding parS DNA” value worked out at 0.333.

On to RFEI, for which the “one-hybrid fitness for binding parS DNA” value is at most 0.2.

Regarding RFEC, the “one-hybrid fitness for binding parS DNA” value stood at 0.727.

Turning to RTEC, the “one-hybrid fitness for binding parS DNA” value came to 0.874.

Consider RTEK, for which the “one-hybrid fitness for binding parS DNA” value was at most 0.2.

RSED: the “one-hybrid fitness for binding parS DNA” value was at most 0.2.

RSEC: the “one-hybrid fitness for binding parS DNA” value was found to be 0.739.

YRPK: the “one-hybrid fitness for binding parS DNA” value is at most 0.2.

Consider DVSL, for which the “one-hybrid fitness for binding parS DNA” value was at most 0.2.

Take PMLT: the “one-hybrid fitness for binding parS DNA” value was at most 0.2.

Take QLTV: the “one-hybrid fitness for binding parS DNA” value is at most 0.2.

Consider RLQW, for which the “one-hybrid fitness for binding parS DNA” value came to 0.245.

As for SPHY, the “one-hybrid fitness for binding parS DNA” value is at most 0.2.

Take KVAV: the “one-hybrid fitness for binding parS DNA” value was at most 0.2.

For NKDH, the “one-hybrid fitness for binding parS DNA” value was at most 0.2.

Regarding AYAS, the “one-hybrid fitness for binding parS DNA” value was at most 0.2.

As to MADT, the “one-hybrid fitness for binding parS DNA” value is at most 0.2.

Take LSCT: the “one-hybrid fitness for binding parS DNA” value was at most 0.2.

Turning to RDSA, the “one-hybrid fitness for binding parS DNA” value was at most 0.2.

RGSA: the “one-hybrid fitness for binding parS DNA” value was found to be 0.399.

For RSSA, the “one-hybrid fitness for binding parS DNA” value came to 0.583.

Regarding NTSA, the “one-hybrid fitness for binding parS DNA” value was at most 0.2.

For RCSA, the “one-hybrid fitness for binding parS DNA” value is 0.575.

Turning to RASA, the “one-hybrid fitness for binding parS DNA” value came out at 0.595.

As to RPSA, the “one-hybrid fitness for binding parS DNA” value is at most 0.2.

On to NASA, for which the “one-hybrid fitness for binding parS DNA” value was at most 0.2.

Regarding RTSA, the “one-hybrid fitness for binding parS DNA” value worked out at 0.591.

For the variant RWSA, the “one-hybrid fitness for binding parS DNA” value came to 0.429.

As to DASA, the “one-hybrid fitness for binding parS DNA” value is at most 0.2.

On to DTSA, for which the “one-hybrid fitness for binding parS DNA” value was at most 0.2.

In the case of CEWG, the “one-hybrid fitness for binding parS DNA” value is at most 0.2.

On to PPVE, for which the “one-hybrid fitness for binding parS DNA” value is at most 0.2.

RGTE: the “one-hybrid fitness for binding parS DNA” value is at most 0.2.

Consider VPLK, for which the “one-hybrid fitness for binding parS DNA” value was at most 0.2.

In the case of LSLN, the “one-hybrid fitness for binding parS DNA” value was at most 0.2.

Consider KMRA, for which the “one-hybrid fitness for binding parS DNA” value was at most 0.2.

On to APLY, for which the “one-hybrid fitness for binding parS DNA” value is at most 0.2.

YCRA: the “one-hybrid fitness for binding parS DNA” value is at most 0.2.

Take PHDR: the “one-hybrid fitness for binding parS DNA” value was at most 0.2.

With INAG, the “one-hybrid fitness for binding parS DNA” value was at most 0.2.

As for SFSA, the “one-hybrid fitness for binding parS DNA” value is at most 0.2.

Regarding CFSA, the “one-hybrid fitness for binding parS DNA” value is at most 0.2.

On to RLSA, for which the “one-hybrid fitness for binding parS DNA” value worked out at 0.587.

Consider RESA, for which the “one-hybrid fitness for binding parS DNA” value was at most 0.2.

For the variant DLSA, the “one-hybrid fitness for binding parS DNA” value is at most 0.2.

As to NMSA, the “one-hybrid fitness for binding parS DNA” value is at most 0.2.

In the case of DHSA, the “one-hybrid fitness for binding parS DNA” value was at most 0.2.

In the case of RHSA, the “one-hybrid fitness for binding parS DNA” value was 0.515.

As to RMSA, the “one-hybrid fitness for binding parS DNA” value came to 0.59.

Consider RFSA, for which the “one-hybrid fitness for binding parS DNA” value was found to be 0.572.

Regarding QQWL, the “one-hybrid fitness for binding parS DNA” value is at most 0.2.

On to HSTQ, for which the “one-hybrid fitness for binding parS DNA” value was at most 0.2.

On to QIPS, for which the “one-hybrid fitness for binding parS DNA” value is at most 0.2.

For NIHV, the “one-hybrid fitness for binding parS DNA” value was at most 0.2.

Take LAFG: the “one-hybrid fitness for binding parS DNA” value was at most 0.2.

On to NNTV, for which the “one-hybrid fitness for binding parS DNA” value was at most 0.2.

SRTI: the “one-hybrid fitness for binding parS DNA” value was at most 0.2.

Regarding LHLI, the “one-hybrid fitness for binding parS DNA” value is at most 0.2.

In the case of FTFT, the “one-hybrid fitness for binding parS DNA” value is at most 0.2.

Regarding RKAR, the “one-hybrid fitness for binding parS DNA” value was at most 0.2.

In the case of RKAK, the “one-hybrid fitness for binding parS DNA” value is at most 0.2.

Turning to RKAT, the “one-hybrid fitness for binding parS DNA” value stood at 0.818.

For the variant RKFD, the “one-hybrid fitness for binding parS DNA” value was at most 0.2.

Consider RKFT, for which the “one-hybrid fitness for binding parS DNA” value is 0.771.

As for RKFH, the “one-hybrid fitness for binding parS DNA” value was found to be 0.211.

Turning to TVYC, the “one-hybrid fitness for binding parS DNA” value was at most 0.2.

QLDE: the “one-hybrid fitness for binding parS DNA” value is at most 0.2.

In the case of GTYL, the “one-hybrid fitness for binding parS DNA” value is at most 0.2.

Take RKYA: the “one-hybrid fitness for binding parS DNA” value amounted to 0.579.

RKIA: the “one-hybrid fitness for binding parS DNA” value was 0.451.

Consider RKHA, for which the “one-hybrid fitness for binding parS DNA” value was found to be 0.67.

Take RKQA: the “one-hybrid fitness for binding parS DNA” value is 0.712.

RKPA: the “one-hybrid fitness for binding parS DNA” value was 0.223.

Turning to NKHA, the “one-hybrid fitness for binding parS DNA” value was at most 0.2.

For the variant RKSA, the “one-hybrid fitness for binding parS DNA” value worked out at 0.717.

Take AYMW: the “one-hybrid fitness for binding parS DNA” value was at most 0.2.

With WTLN, the “one-hybrid fitness for binding parS DNA” value was at most 0.2.

With CKRT, the “one-hybrid fitness for binding parS DNA” value is at most 0.2.

As to VEKG, the “one-hybrid fitness for binding parS DNA” value was at most 0.2.

Regarding ALQI, the “one-hybrid fitness for binding parS DNA” value is at most 0.2.

As for MAKW, the “one-hybrid fitness for binding parS DNA” value was at most 0.2.

As to GFDC, the “one-hybrid fitness for binding parS DNA” value is at most 0.2.

In the case of WTHF, the “one-hybrid fitness for binding parS DNA” value was at most 0.2.

For NKRA, the “one-hybrid fitness for binding parS DNA” value is at most 0.2.

RKLA: the “one-hybrid fitness for binding parS DNA” value is 0.547.

Turning to RKRA, the “one-hybrid fitness for binding parS DNA” value amounted to 0.774.

Take RKGA: the “one-hybrid fitness for binding parS DNA” value worked out at 0.694.

Consider QRWL, for which the “one-hybrid fitness for binding parS DNA” value was at most 0.2.

Regarding LNLV, the “one-hybrid fitness for binding parS DNA” value is at most 0.2.

For the variant PQAL, the “one-hybrid fitness for binding parS DNA” value was at most 0.2.

On to PVGY, for which the “one-hybrid fitness for binding parS DNA” value is at most 0.2.

PLAI: the “one-hybrid fitness for binding parS DNA” value was at most 0.2.

Turning to RIYW, the “one-hybrid fitness for binding parS DNA” value is 0.296.

On to NVVA, for which the “one-hybrid fitness for binding parS DNA” value is at most 0.2.

With DVVA, the “one-hybrid fitness for binding parS DNA” value was at most 0.2.

In the case of DVKA, the “one-hybrid fitness for binding parS DNA” value was at most 0.2.

Regarding RVVA, the “one-hybrid fitness for binding parS DNA” value is 0.565.

As to SVKA, the “one-hybrid fitness for binding parS DNA” value is at most 0.2.

For the variant RVKA, the “one-hybrid fitness for binding parS DNA” value was 0.756.
